From PubChem
TWEAK-Fn14 inh: blocks TWEAK-Fn14 interaction in a reporter cell assay. TWEAK-stimulated Fn14 reporter cells, luciferase luminescence, 8 h. 360,000 compounds, 2% hits. inhibition, % at 10 µM; in the data active = inhibition above about 50%
TROY NFkB inh: TROY signaling inhibition. Q293 LMP1-TROYcd NF-kB luciferase reporter, 4 h. AID 1347056. inhibition, % at 10 µM. 360,000 compounds, 0.98% hits;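 active = compounds whose plate-normalised and pattern-corrected inhibition of the luciferase reporter signal at the single screening dose is 50% or more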
LGR2 antag: blocks bursicon-induced cAMP signaling via Drosophila LGR2. 380,000 compounds, 0.35% hits. AID 720647. inhibition, % at 9.99 µM. HEK293 LGR2, CRE-luciferase, bursicon-stimulated, 4 h;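 active = drop in luminescence signal, shown as inhibition above about 50% in the replicate tests, limit read from the data, passing the limit was not always enough; inconclusive = probably only some replicates passing the limit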;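 note: agonist challenge used bursicon conditioned medium at about half maximal strength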
aDG glyco act: alpha-DG glycosylation activation; Pro5-aDG cells, alpha-DG glycosylation AlphaScreen (IIH6); 0% Pro5, 100% B10-LARGE cell signal; activation, % at 10 µM; 360,000 compounds, 0.22% hits;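 active = activation of at least 8% versus controls, or a plate z-score of at least 8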;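 note: Pro5 are CHO cells carrying HIG-tagged alpha-DG that lacks glycosylation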
LMP1 NFkB inh: Epstein-Barr LMP1 NF-kappaB reporter inhibition. 350,000 compounds, 0.69% hits. LMP1-induced NF-kappaB luciferase reporter cells, luminescence. inhibition, % at 12.5 µM. AID 504558; in the data active = inhibition above about 41%; inconclusive = no clear call, values can overlap the other calls;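 note: 0% = neutral control wells and 100% = reference inhibitor control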
HSP90 refold inh: inhibitors of HSP90 luciferase refolding in rabbit reticulocyte lysate. AID 1789. luciferase refolding luminescence, 3 h. 290,000 compounds, 0.91% hits. inhibition, % at 5.6 µM;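 active = inhibition above the screen-wide mean plus 3 SD, computed separately per campaign, cut at about 16% in these data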;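 note: 0% = DMSO wells and 100% = 60 µM geldanamycin wells; inhibitors lower the luminescence because luciferase stays unfolded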
* marks the source's active call; other numbers are inactive results. This is a sample that favours compounds with a hit; in the whole collection about 2.6% have one here.

`Cc1ccc(S(=O)(=O)N(C)C)cc1NC(=O)COC(=O)Cc1ccc(Br)cc1` gave TWEAK-Fn14 inh -5.9, TROY NFkB inh -1.0, LGR2 antag -3.5, aDG glyco act -0.2, LMP1 NFkB inh -3.6 and HSP90 refold inh 3.2.
Screening Cc1ccc(CN2C(=O)C(F)(F)Oc3ccccc32)cc1 returned TWEAK-Fn14 inh -3.2, TROY NFkB inh 11.5, LGR2 antag -0.3 and aDG glyco act 0.0.
For CC(C)N(c1ccccc1)c1ccc(NC(=O)CCl)cc1 the results were TWEAK-Fn14 inh 62.2*, TROY NFkB inh 1.3, LGR2 antag 33.2, aDG glyco act 0.5, LMP1 NFkB inh -33.5 and HSP90 refold inh 1.1.
Screening CNC(=O)COC(=O)c1cc(F)c(F)cc1Cl returned TWEAK-Fn14 inh 87.3*, TROY NFkB inh -0.2, aDG glyco act -0.3, LMP1 NFkB inh 2.2 and HSP90 refold inh 0.9.
Screening CC(C)c1nc(NCCO)c(C#N)c2c1CCCC2 returned TWEAK-Fn14 inh 61.5*, TROY NFkB inh 50.9*, aDG glyco act 0.0, LMP1 NFkB inh 31.1 and HSP90 refold inh -0.5.
For Cc1ccc(NC(=O)COc2ccccc2[N+](=O)[O-])nc1 the results were TWEAK-Fn14 inh 57.8*, TROY NFkB inh 43.3, LGR2 antag 53.9*, aDG glyco act 0.2, LMP1 NFkB inh 9.6 and HSP90 refold inh 9.4.
COc1ccc(C=NNc2ccc(S(=O)(=O)Nc3ccccc3C(=O)O)cc2[N+](=O)[O-])c(OC)c1 was read as TWEAK-Fn14 inh -52.0, TROY NFkB inh 59.2*, aDG glyco act -0.1 and LMP1 NFkB inh -2.2.
Screening N#CC1=C2N=C(N)c3c(sc4c3CCCCC4)N2C2=C(C(=O)CCC2)C1c1ccccc1 (stereo not drawn) returned TWEAK-Fn14 inh 47.1, TROY NFkB inh 54.0*, aDG glyco act -0.3, LMP1 NFkB inh -5.4 and HSP90 refold inh 2.2.
O=C(Nc1ccccc1-c1nnn(CC(=O)N2CCc3ccccc3C2)n1)C1CCC1 was read as TWEAK-Fn14 inh 71.1*, aDG glyco act 0.0, LMP1 NFkB inh -1.6 and HSP90 refold inh -3.1.
For C[C@@H]1CN([C@H](C)CO)C(=O)Cc2cc(NC(=O)Nc3ccc(C(F)(F)F)cc3)ccc2O[C@@H]1CN(C)C(=O)Nc1ccc(F)cc1 the results were LGR2 antag -9.6.
COC(=O)c1ccc(NC(=O)c2nc(S(=O)(=O)Cc3cccc(C)c3)ncc2Cl)cc1 was read as TWEAK-Fn14 inh 71.6*, TROY NFkB inh 75.9*, LGR2 antag 6.2, aDG glyco act -0.2, LMP1 NFkB inh 19.6 and HSP90 refold inh 0.5.
`CCOC1=C2CN(S(=O)(=O)c3ccc(C)cc3)[C@H](c3cccc4ccccc34)C[C@H]2C(C#N)(C#N)C(C#N)(C#N)C1` gave TWEAK-Fn14 inh 15.6, TROY NFkB inh 0.6 and aDG glyco act 1.2.
`Cc1csc(NC(=O)c2cc3c(s2)CCC3)n1` gave TWEAK-Fn14 inh 68.0*, TROY NFkB inh -46.7, aDG glyco act 0.8, LMP1 NFkB inh -29.6 and HSP90 refold inh 2.7.
Screening CCN1CCc2c(sc(NC(=O)c3ccc(S(=O)(=O)N4CCOCC4)cc3)c2C(=O)OC)C1 returned TWEAK-Fn14 inh -61.5, TROY NFkB inh -7.4, LGR2 antag -15.3, aDG glyco act 0.1, LMP1 NFkB inh -25.5 and HSP90 refold inh 2.7.
`Cn1cnc(S(=O)(=O)N[C@@H]2CC[C@@H](CC(=O)NCC3CCCCC3)O[C@H]2CO)c1` gave LGR2 antag -15.0.
`CN1C(=O)c2cc(NC(=O)Nc3ccccc3Cl)ccc2OC[C@@H]2O[C@@H](CC(=O)NCCCN3CCOCC3)CC[C@@H]21` gave LGR2 antag -7.1.
`O=C(NNC(=S)Nc1cccc(C(F)(F)F)c1)c1cccc(Cl)c1` gave TWEAK-Fn14 inh 62.2*, TROY NFkB inh 36.0, LGR2 antag 10.1, aDG glyco act 0.0, LMP1 NFkB inh 6.8 and HSP90 refold inh -3.4.
For CC(=O)Nc1ccc(NC(=O)COc2ccc(Cl)cc2Cl)cc1 the results were TWEAK-Fn14 inh -4.0, TROY NFkB inh -25.7, LGR2 antag 4.1, aDG glyco act 0.0, LMP1 NFkB inh 0.0 and HSP90 refold inh 1.4.
CCN(C[C@H]1N[C@@](CC)(C(=O)OC)[C@H]2C(=O)N(C)C(=O)[C@@H]12)S(=O)(=O)c1ccc(C(C)(C)C)cc1 was read as TWEAK-Fn14 inh 53.7*, TROY NFkB inh -2.9, LGR2 antag -2.4, aDG glyco act 0.0 and LMP1 NFkB inh 0.6.
`COc1ccc(NC(=O)Nc2ccc3c(c2)CC(=O)N([C@H](C)CO)C[C@@H](C)[C@H](CN(C)S(=O)(=O)c2ccc(Cl)cc2)O3)cc1` gave LGR2 antag 3.6.
Screening c1nc(NCC2CCCO2)c2[nH]cnc2n1 (stereo not drawn) returned TWEAK-Fn14 inh 5.8, TROY NFkB inh 7.7, aDG glyco act -0.2, LMP1 NFkB inh 38.7 and HSP90 refold inh 0.6.
`O=P(CCCCCCCCCP(=O)(c1ccccc1)c1ccccc1)(c1ccccc1)c1ccccc1` gave TWEAK-Fn14 inh 48.1, TROY NFkB inh 55.0*, aDG glyco act 0.8, LMP1 NFkB inh -3.2 and HSP90 refold inh 6.4.
`O=S(=O)(c1ccc(F)cc1)N1CCCCN2[C@H](C1)[C@@H](c1ccc(-c3ccccc3)cc1)[C@@H]2CO` gave LGR2 antag 16.9.
For COc1cccc(-c2sc3ccccc3c2-c2ccc(OCCN3CCCC3)cc2)c1 the results were TWEAK-Fn14 inh -14.6, TROY NFkB inh 4.0, LGR2 antag -6.0, aDG glyco act 1.5 and LMP1 NFkB inh -5.4.
For COc1ccc2c3c(n(C)c2c1)[C@H](CO)N(C(=O)c1ccncc1)CC31CN(C)C1 the results were LGR2 antag 4.3.
`Cn1c(-c2ccccc2)cc2onc(-c3ccccc3)c2c1=O` gave TWEAK-Fn14 inh 90.8*, TROY NFkB inh 72.7*, LGR2 antag 94.0*, aDG glyco act 0.5 and LMP1 NFkB inh 38.7.
Cc1cc(C)c(C(=O)/C=C/c2cccs2)c(=O)[nH]1 was read as TWEAK-Fn14 inh 46.0, TROY NFkB inh 10.1, LGR2 antag 18.3, aDG glyco act 0.5, LMP1 NFkB inh 12.2 and HSP90 refold inh 1.1.
`CCOc1ccc(C(CC(=O)O)NC(=O)c2sc3ccccc3c2Cl)cc1` (stereo not drawn) gave TWEAK-Fn14 inh -22.9, TROY NFkB inh 0.3, LGR2 antag 8.2, aDG glyco act -0.9, LMP1 NFkB inh 51.5* and HSP90 refold inh -0.2.
Screening CCN(CC)CCNC(=O)c1ccc2c(c1NCCO)C(=O)c1ccccc1C2=O returned TWEAK-Fn14 inh 87.3*, TROY NFkB inh 42.5, aDG glyco act 0.3 and HSP90 refold inh 8.9.
`Cc1ccn2cc(C(=O)Nc3ccc4c(c3)OCCO4)nc2c1` gave TWEAK-Fn14 inh 62.2*, TROY NFkB inh 49.0, aDG glyco act -0.4, LMP1 NFkB inh 7.2 and HSP90 refold inh 12.7.
